In PubChem BioAssay AID488941 (The Scripps Research Institute Molecular Screening Center, 2010) one finds activation data, which are given here for 11 molecules.

Some of the results follow. Unmarked numbers belong to inactive results.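 How the source made its calls: active means mean activation above a set limit taken from an earlier procaspase-7 screen; inactive means the rest.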

The target of the assay is Caspase-7 (Homo sapiens) (UniProt P55210). Kind of assay: procaspase-7 activators, counter-screen for procaspase-3 activator project, biochemical, absorbance, triplicate, human (AID 488941).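 Further: 0% = DMSO wells and 100% = DMSO plus 5 µM procaspase-7 enzyme.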 The following applies: recombinant procaspase-7, Ac-DEVD-pNA absorbance; at 8.5 µM; active compounds read high; asp23/198/206-to-Ala mutant, cannot self-cleave.
Caspase-7 (Homo sapiens), sequence (P55210 whole entry D23A/D198A/D206A): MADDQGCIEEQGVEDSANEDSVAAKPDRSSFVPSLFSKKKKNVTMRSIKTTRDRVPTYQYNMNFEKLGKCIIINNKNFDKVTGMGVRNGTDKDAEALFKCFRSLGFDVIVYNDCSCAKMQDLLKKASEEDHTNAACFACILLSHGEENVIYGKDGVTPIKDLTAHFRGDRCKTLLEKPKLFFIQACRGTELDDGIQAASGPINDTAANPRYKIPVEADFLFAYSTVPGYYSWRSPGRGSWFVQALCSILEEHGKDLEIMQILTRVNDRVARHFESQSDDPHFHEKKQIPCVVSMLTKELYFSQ

As to `COc1ccc(-c2sc3ccc(OC)cc3c2C#Cc2ccccn2)cc1`, the activation is 6.29%.

In the case of `Cc1nn(C)cc1CNC(=O)Nc1ccc(Cl)cc1`, the activation is 1.34%.

As to `COc1ccc(CCNC(=O)COC(=O)c2ccc[nH]c2=O)cc1`, the activation is 3.85%.

On to `CN1CCN(CCCNC(=O)c2ccc(/C=C3\Oc4ccccc4N(Cc4ccc(Cl)cc4)C3=O)cc2)CC1`, for which the activation is -19.9%.

As for `O=C(CCNS(=O)(=O)c1ccccc1C(F)(F)F)NCc1ccc2c(c1)OCO2`, the activation was 1.59%.

`COc1ccccc1NS(=O)(=O)c1ccc(C(=O)N2CCN(c3ccccc3O)CC2)cc1`: the activation is 0.45%.

As for `CCOc1ccc2nc(NCCNS(=O)(=O)c3ccccc3)c(C#N)cc2c1`, the activation is -21%.

Take `COc1ccc2nc(Nc3nc4ccc(NC(C)=O)cc4s3)sc2c1`: the activation is -1.13%.

For the molecule `Oc1ccccc1C1=NN(c2ccccc2)C(c2ccccc2)C1` (stereo unspecified), the activation was -21.3%.

As for `COC(=O)c1cnc(Nc2cc(C)ccc2OC)c2ccccc12`, the activation was -21.2%.

In the case of `COC(=O)Cc1cc(=O)oc2c(C)c(O)ccc12`, the activation is -20.2%.
